The values that follow come from PubChem BioAssay (NCI).

Some test systems named below: T-47D breast; BT-549 breast; MDA-MB-435 melanoma; SW-620 colon; MCF7 breast; HCT-116 colon; HCC-2998 colon; KM12 colon.
What all share (assay): NCI-60 one-dose screen, 48 h (100 = growth as untreated, 0 = no growth, -100 = all killed)
What all share (conditions): 10 µM

SMILES strings stand for the structures. The panel holds about 83,000 compounds, 20% with a hit somewhere; the sample as a whole holds those more often.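 Method: cells in 96-well plates; compound added at one concentration; 48 h incubation; percent growth measured; values under 10 scored active.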 Unmarked numbers belong to inactive results. Calls of active or inactive are those of the source.

`CCN(CC)CCN1c2nc3ccccc3cc2Sc2cc3ccccc3nc21`: the growth in the test on T-47D breast was 73.5%; with BT-549 breast, -92.4% (active); with MDA-MB-435 melanoma, -25% (active); with SW-620 colon, -29.7% (active); with MCF7 breast, -100% (active); in the test on HCT-116 colon, -45.4% (active). Also, the growth with HCC-2998 colon was -99% (active).

Take `CN(C)CCCN1c2ccccc2CCc2ccc(Cl)cc21`: the growth in the test on T-47D breast is 41.3%; in the test with BT-549 breast it was 77.8%; in the test on MDA-MB-435 melanoma it was 28.5%; with SW-620 colon, 89%; in the test on MCF7 breast, 50.8%; with HCT-116 colon, 43%. Also, the growth was -13.4% (active) with HCC-2998 colon and 79.3% in the test with KM12 colon.

With `CN(C)c1ccc(/C=N/NC(=O)c2ccccc2Nc2cccc(C(F)(F)F)c2)cc1`, the growth with T-47D breast is 75.6%; with BT-549 breast, 79.1%; in the test with MDA-MB-435 melanoma, 92.3%; with SW-620 colon, 93.6%; with MCF7 breast, 92.5%; with HCT-116 colon, 75.1%. Besides, the growth with HCC-2998 colon was 116%.

In the case of `CC(C)=CCC/C(C)=C/CC/C(C)=C/CC/C=C(\C)CC/C=C(\C)CCC(=O)Nc1ccn(C2OC(CO)C(O)C2(F)F)c(=O)n1` (centres undefined), the growth was 41% with T-47D breast; 18.3% in the test on BT-549 breast; 29.9% in the test with MDA-MB-435 melanoma; 33.6% in the test with SW-620 colon; 21.8% in the test with MCF7 breast; 20.3% with HCT-116 colon. Further, in the test on HCC-2998 colon, the growth was 82.4%.

With `O=C1c2ccccc2C(=O)N1CCCCNc1ccccc1`, the growth in the test with T-47D breast is 124%; in the test on BT-549 breast, 61.7%; in the test on MDA-MB-435 melanoma, 118%; in the test with SW-620 colon it was 105%; in the test with MCF7 breast, 111%; in the test on HCT-116 colon, 97.5%. In addition, the figures for the growth in the test with HCC-2998 colon and in the test on KM12 colon were 108% and 67%, respectively.

As for `COc1ccc(C(=O)N/N=C/c2cc(C(F)(F)F)ccc2Cl)cc1`, the growth with T-47D breast was 90%; in the test on BT-549 breast, 96.1%; in the test with MDA-MB-435 melanoma, 91.1%; with SW-620 colon it was 98.8%; in the test with MCF7 breast, 60.3%; with HCT-116 colon, 93.2%. The figures for the growth in the test on HCC-2998 colon and with KM12 colon were 95.7% and 101%, respectively.

Regarding `COc1ccc(C(=O)CC(CC(=O)c2ccc(OC)cc2)c2c(C)nn(-c3ccccc3)c2Cl)cc1`, the growth in the test with T-47D breast is 109%; with BT-549 breast it was 92%; in the test on MDA-MB-435 melanoma, 91.9%; in the test with SW-620 colon, 102%; with MCF7 breast, 95.4%; in the test with HCT-116 colon, 88.9%. For the same molecule, the growth was 109% in the test on HCC-2998 colon and 98% with KM12 colon.

On to `C[C@@H](O)[C@H]1C(=O)N2C(C(=O)O)=C(SC3CN[C@H](C(=O)N(C)C)C3)[C@H](C)[C@H]12` (some centres undefined), for which the growth in the test with T-47D breast is 98.2%; in the test with BT-549 breast, 105%; in the test with MDA-MB-435 melanoma, 101%; in the test with SW-620 colon, 99.4%; with MCF7 breast, 101%; in the test on HCT-116 colon, 104%. In addition, the figures for the growth with HCC-2998 colon and in the test with KM12 colon were 106% and 108%, respectively.

Consider `O=C(CCCNC(=O)c1nc(-c2ccccc2)n(-c2ccccc2)n1)NO`, for which the growth was 94% in the test on T-47D breast; 106% with BT-549 breast; 109% in the test on MDA-MB-435 melanoma; 106% in the test with SW-620 colon; 92% in the test on MCF7 breast; 85.6% with HCT-116 colon. Besides, the values for the growth in the test on HCC-2998 colon and with KM12 colon were 98.9% and 110%, respectively.

In the case of `CC(=O)Nc1ccc(CC[C@H]2CCC/C=C/[C@@H]3C[C@H](O)C[C@H]3[C@H](O)/C=C/C(=O)O2)cc1`, the growth in the test on T-47D breast was 7.42% (active); in the test with BT-549 breast, 27.5%; in the test with MDA-MB-435 melanoma, 14.7%; in the test with SW-620 colon, 0.331% (active); in the test on MCF7 breast, -14.8% (active); in the test with HCT-116 colon it was -67.9% (active). Besides, the growth with HCC-2998 colon is 2.85% (active).

With `O=C(CCC(C(=O)c1ccccc1)c1ccccc1)c1ccccc1` (centres undefined), the growth was 66.6% with T-47D breast; 54.5% with BT-549 breast; 4.52% (active) in the test with MDA-MB-435 melanoma; 41.9% in the test on SW-620 colon; 72% in the test on MCF7 breast; 50.3% in the test on HCT-116 colon. Also, the growth with HCC-2998 colon was 76.6%; with KM12 colon, 34.5%.

Take `COc1ccc(CCN2CCC(Nc3nc4ccccc4n3Cc3ccc(F)cc3)CC2)cc1`: the growth with T-47D breast is -3.86% (active); in the test with BT-549 breast, 31.9%; in the test on MDA-MB-435 melanoma, -91.7% (active); in the test with SW-620 colon it was -54.8% (active); with MCF7 breast it was -53.6% (active); in the test with HCT-116 colon, -39.4% (active). Also, the growth with HCC-2998 colon was -84.6% (active); in the test with KM12 colon, 17.7%.

For `Cc1cc(Cl)ccc1Nc1nc(C(F)(F)F)ccc1C(=O)N/N=C/c1c(Cl)cccc1Cl`, the growth with T-47D breast is -13.3% (active); with BT-549 breast, -15% (active); with MDA-MB-435 melanoma, 10.5%; in the test on SW-620 colon it was 6.12% (active); with MCF7 breast, 7.7% (active); in the test on HCT-116 colon, 1.5% (active). For the same molecule, in the test with HCC-2998 colon, the growth was 19.5%.

As to `COc1ccc(C(=O)COc2cccc(/C=C3\Cc4ccccc4C3=O)c2)cc1`, the growth is 73.8% in the test on T-47D breast; 74.5% in the test with BT-549 breast; 58.8% with MDA-MB-435 melanoma; 89.5% in the test on SW-620 colon; 65.9% with MCF7 breast; 84.4% with HCT-116 colon. Besides, in the test on HCC-2998 colon, the growth was 92.9%.

For the molecule `Nc1nc(-c2cccnc2)nc2c1sc(=S)n2-c1ccccc1`, the growth was 90.8% in the test with T-47D breast; 101% in the test on BT-549 breast; 111% in the test with MDA-MB-435 melanoma; 104% with SW-620 colon; 94.4% with MCF7 breast; 70.7% in the test on HCT-116 colon. For the same molecule, the values for the growth in the test on HCC-2998 colon and in the test with KM12 colon were 105% and 99%, respectively.
